IEC-6 cytotox – counter-screen for KLF5 inhibitors: cytotoxicity in IEC-6 cells | 290,000 tested, 0.78% active | AID 1825 | inhibition, % at 5 µM | IEC-6 cytotoxicity, luminescence viability;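 note: 0% = plate median of test compound wells and 100% = cytotoxic reference compound wells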
GPR7 antag – blocks human GPR7 receptor signaling | P48145 | GPR7-expressing cells, fluorescence antagonist assay | inhibition, % at 4.4 µM | 290,000 tested, 1.1% active; in the data active = inhibition above about 16%, passing the limit was not always enough;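 note: cells stimulated with the agonist NPW; 0% = agonist with vehicle and 100% = vehicle without agonist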
Target sequence (P48145 whole entry, looked up): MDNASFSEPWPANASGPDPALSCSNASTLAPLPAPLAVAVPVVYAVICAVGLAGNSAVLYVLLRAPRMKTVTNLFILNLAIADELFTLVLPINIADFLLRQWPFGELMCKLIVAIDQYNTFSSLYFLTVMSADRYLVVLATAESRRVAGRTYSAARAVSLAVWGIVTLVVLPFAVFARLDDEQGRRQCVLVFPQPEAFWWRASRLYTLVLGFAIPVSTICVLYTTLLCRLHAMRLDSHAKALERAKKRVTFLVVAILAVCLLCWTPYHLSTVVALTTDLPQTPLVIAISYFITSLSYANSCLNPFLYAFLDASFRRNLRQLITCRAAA
KLF5 inhibitor – inhibitors of KLF5 expression; inhibition, % at 5 µM; DLD-1 KLF5 promoter-luciferase reporter, luminescence; 290,000 tested, 0.23% active; AID 1700;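 active = inhibition above a per-plate limit of that plate's mean compound inhibition plus 3 SD, cut at about 60% in these data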;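 note: 0% = DMSO wells and 100% = LY294002 at 200 µM; higher means less KLF5 promoter-driven luciferase light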
BaF3 tox – parental Ba/F3 viability inhibition as JAK2V617F counter-screen; 220,000 tested, 1.1% active; CellTiter-Glo ATP luminescence; inhibition, % at 5.6 µM; AID 1486;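 active = inhibition above a per-campaign cutoff, the mean inhibition of all tested compounds plus 3 SD, cut at about 27% in these data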;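 note: 0% = DMSO wells and 100% = JAK Inhibitor I control wells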
Ba/F3 V617F tox – lowers viability of Ba/F3 cells expressing EpoR and JAK2V617F | ATP luminescence | inhibition, % at 5.6 µM | 220,000 tested, 1.1% active;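 active = inhibition above the campaign mean plus 3 SD over all tested compounds, cut at about 24% in these data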;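 note: cytokine-independent growth of Ba/F3 cells driven by EpoR plus mutant JAK2; 0% = DMSO-treated cells and 100% = JAK inhibitor I control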
DNA FID counter – fluorescent intercalator displacement, NS3 helicase counter-screen. inhibition, % at 7.9 µM. 290,000 tested, 0.17% active. DNA fluorescent intercalator displacement, fluorescence; in the data active = inhibition above about 37%;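 note: 0% = vehicle and 100% = reference compound; higher means more ethidium bromide displaced from hairpin DNA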
GPR7 antag conf – confirmation of human GPR7 antagonists | shares compounds with GPR7 antag | GPR7-expressing cells, calcium fluorescence antagonist mode | inhibition, % at 4.4 µM | 2,400 tested, 52% active | AID 1952; in the data active = inhibition above about 24%;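 note: stimulated with the GPR7 agonist NPW; 0% = agonist plus vehicle and 100% = vehicle alone without agonist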
MCHR1 antag – antagonizes human MCHR1, a GPR7 antagonist counter-screen; inhibition, % at 4.4 µM; 2,400 tested, 62% active; shares compounds with GPR7 antag; MCHR1-expressing cells, fluorescence antagonist assay;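 note: 0% = vehicle with agonist and 100% = vehicle without agonist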
Starred values were filed as active, the others as inactive; x = no result shown. A selection: hits, their analogues and other compounds. The true share with any hit is near 2.6%. Cut-off read from the data, not from the text of the source, unless noted: active = inhibition above about 22%; inactive = the rest.

SMILES | IEC-6 cytotox | GPR7 antag | KLF5 inhibitor | BaF3 tox | Ba/F3 V617F tox | DNA FID counter | GPR7 antag conf | MCHR1 antag
Cc1cc(NCCCN(C)C)n2nc(-c3cccs3)cc2n1 | -2 | -9 | -29 | 4 | 0 | 18 | x | x
Cc1ccc(SC(c2ccc(C)cc2)C(Cn2cncn2)C(=O)c2ccccc2)cc1 (configuration not stated) | 2 | 26* | -11 | 7 | 4 | -7 | 3 | 3
Cc1nn(C)c(C)c1/C=C(\C#N)C(N)=O | -6 | 6 | 6 | 2 | -3 | -1 | x | x
COc1ccccc1NC(=S)N=Nc1c(O)[nH]c2ccc(Br)cc12 | -4 | -15 | -9 | -3 | -3 | 2 | x | x
O=C(Nc1ccccc1)[C@@H]1[C@@H]2C(=O)N(c3ccc(F)cc3)C(=O)[C@@H]2[C@H]2C=CC=NN21 | 6 | 27* | -25 | 2 | -4 | -6 | 9 | 0
Fc1ccc(/C=N/NC(=S)NCCc2ccccc2)cc1F | 2 | -26 | -13 | x | x | -9 | x | x
COc1ccc(C(=O)NC(=S)Nc2cccc3nc(C)ccc23)cc1OC | -6 | -10 | -15 | 0 | 2 | -32 | x | x
O=C(Nc1ccc(Cl)c(C(F)(F)F)c1)NC1CC2CCCC(C1)N2Cc1ccccc1 (configuration not stated) | 10 | 27* | -31 | 9 | 2 | 18 | 45* | 87*
CN(/N=C/c1ccc(-c2ccc([N+](=O)[O-])cc2)o1)c1ccccc1 | 2 | 45* | 2 | x | x | 7 | 56* | 71*
Cc1cc(C)c(C(=O)OCCNC(=O)c2cccnc2)cc1C | 3 | -4 | -34 | 1 | -1 | -15 | x | x
Fc1ccc(C2CCCCN2Cc2nc(CC3CC3)no2)cc1 (configuration not stated) | 2 | -6 | -11 | 5 | 0 | 0 | x | x
Cc1cccc(CSCCNC(=O)CSCc2ccc([N+](=O)[O-])cc2)c1 | -3 | 53* | -12 | 0 | -4 | -8 | 36* | 73*
COc1ccccc1N1CCN(CCCCOc2c(OC)cccc2OC)CC1 | 0 | -10 | -19 | x | x | 4 | x | x
O=C(NCC1CCCO1)c1sc(=S)n2c1[nH]c(=O)c1ccc(C(=O)N3CCCCC3)cc12 (configuration not stated) | -4 | -14 | -20 | 5 | 0 | 17 | x | x
O=C(CCSCc1ccccc1Cl)NC1CCCCC1 | 3 | 10 | -45 | -1 | 0 | -17 | x | x
Cc1nc2ccccc2c(N)c1C(=O)/C=C/c1ccccc1 | -5 | -12 | -13 | x | x | 6 | x | x
Cn1nnnc1SCCNCC#Cc1ccccc1 | 3 | 26* | -12 | 9 | 7 | 2 | 8 | 4
COC(=O)c1ccc(CSc2nnc(Nc3cccc(OC)c3)s2)o1 | 3 | 46* | -4 | 1 | 3 | -19 | 1 | 48*
O=c1[nH]c(=S)[nH]c2c1CN(Cc1ccc(F)cc1)CC2 | -5 | 30* | -10 | x | x | -7 | -5 | -5
COc1ccc(S(=O)(=O)Nc2cc(C(=O)NC(C)C)ccc2N2CCOCC2)cc1 | -1 | 5 | -16 | 5 | 0 | -15 | x | x
O=S(=O)(c1ccc(Br)s1)N1CCN(c2ccnc3cc(Cl)ccc23)CC1 | 1 | 28* | -17 | -1 | -2 | -17 | 37* | 29*
Cc1cc(NC(=O)CCSc2nc(-c3ccco3)cc(C(F)(F)F)n2)no1 | -2 | -6 | -5 | 1 | -3 | -6 | x | x
CCSc1ncc(/C=N/Nc2ccc(Cl)cc2)n1C | -5 | 25* | -106 | 1 | -3 | -3 | 13 | 40*
Cc1ccccc1NC(=O)C1CCCN(C(=O)Nc2ccc(F)cc2)C1 (configuration not stated) | -5 | -12 | -8 | x | x | -6 | x | x
C=CCOc1cccc(C(=O)/C=C2/C(=O)Nc3ccccc32)c1 | 6 | 43* | -15 | x | x | -8 | 65* | 81*
SMILES | IEC-6 cytotox | GPR7 antag | KLF5 inhibitor | BaF3 tox | Ba/F3 V617F tox | DNA FID counter | GPR7 antag conf | MCHR1 antag
CCOC(=O)c1cc(=O)n(-c2ccc(Cl)cc2C)[nH]1 | 0 | -9 | -21 | 6 | -1 | -24 | x | x
CCOC(=O)C1(Cc2ccccc2C)CCCN(C(=O)c2sccc2C)C1 (configuration not stated) | 6 | 43* | -14 | x | x | -48 | 15 | 48*
CCn1cc(C(=O)NCCCN2CCCC(C)C2)c(=O)c2cc(S(=O)(=O)N3CCc4ccccc4C3)ccc21 (configuration not stated) | 1 | -15 | 4 | 2 | 0 | 9 | x | x
O=C(O)CCC(=O)N1N=C(c2ccc(Br)cc2)CC1c1ccc(Br)cc1 (configuration not stated) | -1 | 1 | -18 | x | x | -38 | x | x
NC(=O)C1CCCc2c1n(Cc1ccccc1)c1ccccc21 (configuration not stated) | -2 | 4 | -32 | x | x | -32 | x | x
CCOC(=O)c1c(N)sc2c(OCC)c(Br)ccc12 | 0 | 24* | -12 | 7 | 3 | 3 | 29* | 28*
C=C(C)CSc1nnc(-c2cccc(S(=O)(=O)N(C)C)c2)n1-c1cc(OC)ccc1OC | 0 | 32* | -27 | 9 | 3 | -31 | 35* | 9
COc1cc(/C=N/Nc2nc3ccccc3[nH]2)ccc1O | 9 | -12 | -18 | 5 | -4 | 15 | x | x
CCCCCCCCCCOC(=O)Cn1c(COc2ccccc2OC)[n+](C)c2ccccc21 | 12 | 53* | 25 | x | x | 46* | 98* | 107*
Cc1ccc(NC2SC(=O)N(Cc3cccc(C(=O)O)c3)C2=O)cc1 (configuration not stated) | -2 | 29* | -86 | -2 | -4 | -33 | 4 | -4
O=[N+]([O-])c1ccc(S(=O)(=O)NCC2CC3CCC2C3)cc1 (configuration not stated) | -6 | 15 | -16 | x | x | 1 | x | x
Cc1ccc2c(c1)C(c1ccccc1)N(C(=O)c1ccc3c(c1)OCO3)CC(=O)N2 (configuration not stated) | 3 | 7 | -9 | -3 | 3 | -24 | x | x
Cc1ccc(C2CC(c3ccc(F)cc3)Nc3nc(N)nn32)cc1 (configuration not stated) | -2 | 21* | -32 | 2 | -1 | -12 | 21 | 8
CC(C)C1NC2(C(=O)c3ccccc3C2=O)C2C(=O)N(c3ccc(F)cc3)C(=O)C12 (configuration not stated) | -4 | -10 | -23 | 10 | -3 | -10 | x | x
Cc1ccccc1CN1CCc2c(OCC(=O)N3CCCc4ccccc43)cccc2C1=O | -3 | 22* | -6 | 9 | 7 | -45 | 31* | 60*
Cc1ccc2[nH]c(C)c(/C=C/c3cc[n+](C)cc3)c2c1 | -1 | 4 | -10 | x | x | 5 | x | x
